Sampled rows, rich in hits. Any-hit rate of the full collection: about 2.1%.
TDP-43 yeast inh – inhibitors of TDP-43 toxicity in yeast. TDP-43 expressing yeast growth rescue, BacTiter-Glo, 24 h. Potency, µM (doses to about 46.1 µM), inactives show top-dose growth rescue (activation), most hits filed as activators. actives 1.8% (n = 410,000). AID 652104; further: % of control where 0% means no effect; nearly all actives have a fitted effect of over 50% in size
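Growth rescue of TDP-43-toxic yeast measured as ATP luminescence (BacTiter-Glo). Cells grown to mid-log in raffinose, induced in galactose at OD600=0.02, exposed to compound 24 hr at 30 deg C.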
FUS suppressor – suppressors of FUS proteinopathy in yeast; S. cerevisiae FUS-expressing, growth rescue, OD600, 24 h; Potency, µM (titrated, usually from 76.6 µM), hits mostly activators; actives 0.24% (n = 390,000);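 further: plate controls were DMSO vehicle for no effect and reference control for full effect; nearly all actives have a fitted effect of over 55% in size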
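Restored growth of FUS-toxic S. cerevisiae, read as 600 nm absorbance after 24 h at 30C in galactose medium (starting OD 0.005). Controls CP55940 and DMSO.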
aSyn yeast inh – inhibitors of alpha-synuclein toxicity in yeast; Yeast expressing alpha-synuclein, growth rescue, BacTiter-Glo, 24 h; Potency, µM (top dose mostly 46.1 µM), for inactives: at the highest dose growth rescue (activation), most hits filed as activators; actives 0.14% (n = 370,000); AID 652106; further: % of control where 0% means no effect; nearly all actives have a fitted effect of over 65% in size
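Readout is rescue of growth in alpha-synuclein-expressing yeast, so inhibitors of toxicity appear as activators. Growth after 24 hr at 30 deg C in galactose medium is quantified by luminescence.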
Abeta rescue – restores growth of yeast expressing A-beta42 peptide | yeast expressing A-beta42, growth rescue, OD600, 48 h; response scale: 0% DMSO, 100% iron-clioquinol control | Potency, µM (titrated, usually from 46.1 µM), most hits filed as activators | actives 0.063% (n = 410,000) | AID 1347071; further: nearly all actives have a fitted effect of over 55% in size
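Yeast growth medium received pinned compounds, then yeast cells expressing toxic A-beta were added; plates incubated at 30 C for 48 hr. Growth read as absorbance at 600 nm, normalized to DMSO and equimolar FeCl3 plus clioquinol controls.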
Numbers without * were called inactive; i = inactive; ? = inconclusive; nt = no result shown; [ ] = dose if it differs, or a comment. The call rests on the fitted dose curve; in most records, active means well fitted curve in the direction sought with a large enough effect; inconclusive means small, poorly fitted or top-dose-only effect, or another doubt; inactive means no such curve, though single readings can be large; an effect the other way counts as inactive or inconclusive. Potency means the concentration at half of the fitted maximal effect.

SMILES	TDP-43 yeast inh	FUS suppressor	aSyn yeast inh	Abeta rescue
COc1cccc(NC(=O)Nc2c(-c3ccc(C(F)(F)F)cc3)nc3ncccn23)c1	nt	i	nt	nt
CC1(C)CC(=O)c2c(O)cc(OCC(=O)NCCc3ccc(S(N)(=O)=O)cc3)cc2O1	3.5%	i	2.0%	i
Nc1cc(N2CCCC2)c(Cl)cc1[N+](=O)[O-]	11.2µM*	i	15.9%	i
CCCC(=O)Nc1nc(-c2ccccc2)ns1	15.8µM*	nt	-24.3%	i
COC(=O)[C@@]12CCCCC3=C1N(CCC3)C(=O)[C@H]2CC(=O)NCc1cccc(C(F)(F)F)c1	nt	i	nt	nt
COc1ccc(CC(=O)Nc2nc3c(s2)CC(C)CC3)cc1 (configuration not stated)	12.6µM*	i	nt	?
O=C(NCCc1nc2ccccc2n1CCOc1ccccc1)C1CCCCC1	nt	nt	7.0%	nt
C=CCN1[C@H](CC(C)C)COc2cc(N3CCSCC3)ccc2S1(=O)=O	nt	i	nt	nt
Oc1cccc2c(NC(=S)Nc3ccc(SC(F)F)cc3)cccc12	11.2µM*	i	-21.0%	i
CC1CCCN(CCOCCOc2ccc(Cl)cc2Br)C1 (configuration not stated)	-19.7%	7.08µM*	0.4%	i
Nc1nonc1-n1nnc(C(=O)N/N=C/c2ccc(O)cc2)c1COc1ccc(F)cc1	-28.9%	i	-18.4%	i
CCCS/C(N)=N/N=C/c1cc(C)ccc1O	12.4%	i	4.8%	i
CCCCCSc1nc2c(c(=O)[nH]c(=O)n2C)n1CC	12.6µM*	i	-8.7%	i
O=C(Nc1ccccc1N1CCN(C(=O)c2ccccc2)CC1)c1cc(Br)ccc1Cl	?	25.1µM*	14.0%	i
COc1ccc(NN=Nc2ccc([N+](=O)[O-])cc2)cc1	17.8µM*	i	-8.9%	?
O=C(O)c1ccc(CSc2nc3ccccc3o2)cc1	12.6µM*	i	5.7%	i
O=C(c1ccco1)N1CCN(c2c([N+](=O)[O-])nn(-c3ccc(Cl)cc3)[n+]2[O-])CC1	-4.5%	i	2.2%	i
COc1ccc(NC(=O)Cn2cnc3c(oc4ccccc43)c2=O)cc1OC	19.9%[9.22 µM]	i	nt	i
CCn1c(SCC(=O)O)nc2ccccc21	17.1%	i	2.7%	i
O=C(CNc1ccc(Br)cc1)c1ccc(O)cc1	10µM*	i	-26.6%	i
CCN(CC)c1ccc2c(Cl)c(Br)c(=O)oc2c1	20µM*	i	17.6%	i
O=C(Nc1ccc(F)cc1)c1ccc(CSc2ccc(Cl)cc2)o1	-9.3%[1.82 µM]	i	-5.2%	?
Cc1nc2ccc(S(=O)(=O)NCC(=O)NCc3ccc(F)cc3)cc2s1	nt	i	nt	nt
Fc1cccc(Cc2c(-c3ccccc3)nc3c4ccccc4ccn23)c1	14.1µM*	i	-5.4%	i
CC(C)(C)OC(=O)C[C@@H]1C/C=C\C[C@@H](CC(=O)N(CCO)Cc2ccccc2)C(=O)N[C@H](Cc2c[nH]c3ccccc23)COC1=O	18.6%	?	2.3%	i
SMILES	TDP-43 yeast inh	FUS suppressor	aSyn yeast inh	Abeta rescue
FC(F)(F)c1cc(-c2ccco2)nc(NCc2cccs2)n1	20µM*	i	-10.9%	i
CCN1CCN(Cc2ccc(NC(=O)c3cc(NC(=O)c4ccc5n[nH]nc5c4)cc(OC)c3)cc2C(F)(F)F)CC1	16.9%	i	-6.0%	i
CCOc1cc(C2NN=C(c3ccccc3)S2)ccc1OCc1ccc(F)cc1 (configuration not stated)	14.1µM*	i	-4.6%	i
O=C(CCC1N=C2c3ccccc3N=C(SCc3cccc(Cl)c3)N2C1=O)NCCc1ccccc1 (configuration not stated)	?	?	nt	i
COc1ccccc1NC(=O)c1ccc(-c2ccccc2[N+](=O)[O-])o1	31.6µM*	i	2.1%	i
COc1cc2c(NC3CCN(C)CC3)nc(N3CCCN(C)CC3)nc2cc1OCCCC(C)C	nt	nt	-18.9%	nt
COc1cc(OC)c(C(=O)O/N=C(\N)c2ccc(C)cc2)cc1OC	11.2µM*	i	-17.9%	i
CC(C)(C)C1CCc2nc(NC(=O)Cc3ccccc3)sc2C1 (configuration not stated)	31.6µM*	i	nt	i
C=CCn1c(O)c(N=NC(=S)Nc2cccc(OC)c2)c2ccccc21	15.8µM*	i	22.4µM*	?
CN(C)/[N+]([O-])=N/Oc1cc(F)c([N+](=O)[O-])cc1[N+](=O)[O-]	nt	nt	-23.0%	nt

Bioassay records as filed in PubChem.
